Assay outcomes (PubChem)
TDP1 cell CPT: growth inhibition of DT40 Tdp1-/-;hTDP1 cells with camptothecin (screen for TDP1 inhibitors); 420,000 compounds, 12% hits; Potency, µM (doses to about 46.2 µM), for the others: at the top dose activity change, negative = growth inhibition, hits mostly inhibitors; chicken DT40 Tdp1-/-;hTDP1 cells + 20 nM CPT, ATP luminescence, 48 h; also: potency is read from the fitted curve at half-maximal effect; nearly all actives have a fitted effect of over 55% in size
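Cell growth measured by CellTiter-Glo luminescence after a minimum 48 h, 37 C compound exposure with 20 nM CPT in Tdp1-knockout DT40 cells stably expressing hTDP1, seeded 400/well; qHTS titration format.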
ELG1 repair inh: inhibitors of ELG1-dependent DNA repair in HEK293T cells | HEK293T ELG1-luciferase reporter, luminescence, 16 h; DNA damage induced by 5-fluorouridine | Potency, µM (doses to about 46.1 µM), for the others: at the top dose activity change, negative = inhibition, hits mostly inhibitors | 330,000 compounds, 2.3% hits | AID 504467; also: potency is read from the fitted curve at half-maximal effect; nearly all actives have a fitted effect of over 55% in size
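Cells (2,000 per well) received 5-fluorouridine plus test compound or DMSO and were incubated 16 hr at 37 °C, 5% CO2. Luciferase activity was read by luminescence 30 min after ONE-Glo addition; signal suppression marked inhibition of damage-induced ELG1 function.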
IL1B secr inh: blocks inflammasome-driven IL-1 beta release | THP-1 LPS/ATP IL-1B secretion, AlphaLISA, 16 h; hits give low values | activity change, % at 57.5 µM | 360,000 compounds, 4.7% hits; in the data active = activity change below about -50%; inconclusive = mostly about -30% to -49%
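Secreted IL-1B measured by AlphaLISA bead assay after 16 h compound exposure of THP-1 cells; compounds (final up to 57.5 uM) added 1 h before LPS (250 ng/mL) and ATP (1.25 mM) stimulation; lower signal means less secretion.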
DT40 TDP1 no CPT: qHTS for Inhibitors of human tyrosyl-DNA phosphodiesterase 1 (TDP1): qHTS in cells in absence of CPT | DT40 Tdp1-/- hTDP1 cells, no CPT, ATP luminescence, 48 h | Potency, µM (highest dose often 46.2 µM), for inactives: at the highest dose activity change, negative = growth inhibition, usual class: inhibitors | 420,000 compounds, 15% hits | AID 686978, 2013; also: potency is read from the fitted curve at half-maximal effect; nearly all actives have a fitted effect of over 55% in size
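Readout: luminescence from CellTiter-Glo after 30 min in the dark at RT. Cells: DT40 Tdp1-/- with stable hTDP1, 400/well. Exposure: compounds alone, ≥48 hr, 37 °C.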
RORg inh: inhibitors of mouse ROR gamma transcriptional activity. 310,000 compounds, 5.4% hits. P51450. Drosophila S2 Gal4-RORgamma UAS-luciferase reporter, 20 h. Potency, µM (series often up to 53.6 µM), inactives show at the top dose activity change, negative = inhibition, hits mostly inhibitors; also: potency is read from the fitted curve at half-maximal effect; nearly all actives have a fitted effect of over 60% in size
Target sequence (P51450 whole entry, looked up, the tested form may be a part): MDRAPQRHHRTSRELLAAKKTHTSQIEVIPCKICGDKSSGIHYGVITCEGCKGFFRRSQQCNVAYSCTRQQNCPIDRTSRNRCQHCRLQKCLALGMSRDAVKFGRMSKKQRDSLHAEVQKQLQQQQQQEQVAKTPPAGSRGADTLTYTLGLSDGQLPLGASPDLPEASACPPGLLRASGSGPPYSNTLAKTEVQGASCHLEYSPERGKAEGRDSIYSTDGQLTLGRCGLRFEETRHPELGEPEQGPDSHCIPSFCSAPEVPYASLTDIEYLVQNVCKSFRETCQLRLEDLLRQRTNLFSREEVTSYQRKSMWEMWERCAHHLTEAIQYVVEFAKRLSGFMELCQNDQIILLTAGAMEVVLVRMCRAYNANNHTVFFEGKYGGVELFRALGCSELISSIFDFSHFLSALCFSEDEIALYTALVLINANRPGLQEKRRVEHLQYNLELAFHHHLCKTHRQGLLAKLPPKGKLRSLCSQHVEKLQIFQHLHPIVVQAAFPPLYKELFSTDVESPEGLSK
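ROR gamma transcriptional activity was tracked as Gal4-UAS luciferase output in stably transfected Drosophila Schneider cells, with compound added 1 hr before 700 uM copper sulfate induction and a 20 hr ambient-temperature incubation.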
Gal4-VP16 FLuc: inhibits Gal4-VP16 luciferase reporter, ROR gamma counter-screen; Potency, µM (titrated, usually from 53.6 µM), inactives show at the top dose activity, negative = inhibition, usual class: inhibitors; AID 2546; Drosophila S2 Gal4-VP16 UAS-luciferase, luminescence, 20 h; 310,000 compounds, 3.5% hits;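 also: Gal4-VP16 expression switched on by copper sulfate through the metallothionein promoter; potency is read from the fitted curve at half-maximal effect; nearly all actives have a fitted effect of over 50% in size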
Active calls of the source: *; ? = inconclusive; . = no result shown; [ ] = dose if it differs, or a comment. Most compounds without a hit are left out; they make up all but 21% or so of the library. Unless noted, calls follow the shape of the dose curve; as a rule, active = well fitted curve in the direction sought with a large enough effect; inconclusive = small, poorly fitted or top-dose-only effect, or another doubt; inactive = no such curve, though single readings can be large; an effect the other way counts as inactive or inconclusive. % is scaled to controls: 0 for no effect and ±100 for the full control effect.

SMILES	TDP1 cell CPT	ELG1 repair inh	IL1B secr inh	DT40 TDP1 no CPT	RORg inh	Gal4-VP16 FLuc
O=C(Nc1ccc2c(c1)OCO2)C1CC(c2cccc(Br)c2)=NO1 (configuration not stated)	11.6%	5.7%	40.2	-8.4%	-43.5%	3.7%
CCOc1ccccc1N1CCN(C(=O)CCCc2nc3ccccc3s2)CC1	?	?	5.4	16.4µM*	?	19.6%
Cc1cc(-c2nnc(SCC(=O)Nc3ccccn3)o2)no1	-0.3%	?	1.4	-3.7%	-1.7%	6.2%[10 µM]
O=C(/C=C/c1c(Cl)nc2ccccn12)N1CCCCC1	-24.4%	?	-7.1	?	?	4.9%
Cc1cccc(NC(=O)c2oc(=O)c3ccccc3c2-c2ccccc2)c1C	10.3µM*	-3.9%	-11.0	11.6µM*	40.2%	-12.4%
CCN(c1ccccc1)S(=O)(=O)c1cccc(C(=O)Nc2cccc(C)n2)c1	23.1µM*	.	-4.2	20.6µM*	.	.
Cc1ccnc(NC(=O)c2cnc(Cl)c(Cl)c2)c1	-4.3%	11.2%	-5.3	-20.6%	-30.9%	?
O=C(c1cccs1)n1nc(-c2ccccc2)nc1NCc1ccco1	20.6µM*	2.2%	-15.6	?	?	-5.5%
CC(C)Oc1ccc(CNC(=O)CCC(=O)N2CCSc3ccccc32)cc1	-6.6%	2.5%	3.3	?	-15.5%	-0.4%
Cc1ccc(C)c(CN2C(=O)CSc3ccc(C(=O)N4CCCC4)cc32)c1	?	-1.6%	-20.7	?	-23.4%	26.6%
Cc1ccc(F)c(S(=O)(=O)NC(=O)C2(C)CCN2C(=O)CCC2CCCC2)c1 (configuration not stated)	0.6%	.	0.0	6.4%	.	.
O=CC(O)C(O)C(O)C(O)CO (configuration not stated)	.	.	.	.	5.7%	4.3%
CN1C2C=C3C(C#N)=C(N)C(C#N)(C#N)[C@H](c4c(F)cccc4F)[C@H]3C1CC2 (some centres not stated)	7.31µM*	-12.2%	-92.5*	10.3µM*	-28.7%	-0.3%
CC(=O)NC(c1ccc(F)c(F)c1)c1nc(-c2ccccc2C)cs1 (configuration not stated)	?	.	25.9	?	.	.
COc1ccccc1N1CCN(C(=O)c2cc(=O)c3c(C)cc(C)cc3o2)CC1	-24.1%	25.9µM*	16.8	-22.4%	25.5%	0.5%
N#CCCn1c(=O)c(-c2ccc(Cl)cc2)nc2cnc(OCc3ccccc3)nc21	-12.9%	.	.	-3.1%	-12.5%	5.0%
Cc1c(NC(=O)Nc2cc(F)c(F)cc2Cl)c(=O)n(-c2ccccc2)n1C	-9.1%	.	-5.8	-5.9%	.	.
O=C(Nc1ccccc1)C1=C(c2ccccc2)S(=O)(=O)CCS1(=O)=O	0.058µM*	?	-95.5*	0.0259µM*	0.891µM*	2.24µM*
N#Cc1ccc(-c2ccc(C3Nc4ccccc4C(=O)N3O)o2)cc1 (configuration not stated)	.	3.2%	.	.	.	.
COc1cccc(C(O)c2nc(-c3ccccc3C)cs2)c1 (configuration not stated)	?	.	21.8	18.4µM*	.	.
O=S(=O)(O)CC(S)CS (configuration not stated)	8.41µM*	.	.	4.73µM*	14.8%	-5.1%
CC(=O)CCc1ccc(OCCCOc2cccc3cccnc23)cc1	?	-15.1%	-11.9	?	?	?
COc1ccccc1/C=C/C=N/n1c(C2CCCCC2)n[nH]c1=S	?	11.1%	-3.5	16.4µM*	1.41µM*	2.51µM*
Cc1cccc(NC(=O)c2ccc(N3CCCCC3)c([N+](=O)[O-])c2)n1	?	?	-3.2	13µM*	?	?
CC[n+]1c(C)sc2c(C)cc(C)cc21	23.1µM*	6.7%	93.5	?	21.6%	14.5%
CSCC[C@H](NC(=O)[C@H](Cc1ccc(OS(=O)(=O)O)cc1)NC(=O)[C@@H](N)CC(=O)O)C(=O)NCC(=O)N[C@@H](Cc1c[nH]c2ccccc12)C(=O)N[C@@H](CCSC)C(=O)N[C@@H](CC(=O)O)C(=O)N[C@@H](Cc1ccccc1)C(N)=O	6.3%	.	.	-26.6%	13.2%	0.6%
